According to ChEMBL document CHEMBL3988442, “University of Dundee, Small-Polar-MMV Screening Library” (2021):

The compounds below were run against Shiga toxin 2 (Escherichia coli O157:H7) (UniProt P09385+P09386) (assay: E. coli 0.157:H7 Shiga Toxin SOP - stx2 screening assay). Details: 30 µM.
Type: functional
Set-up: scale not given: direction of the effect not stated beside the values

Q: With CCCc1n[nH]c(C2CN(C(=O)c3ccco3)CCO2)n1 (stereo not given) as the compound, how does the Percent Effect read?
A: 8.05%

Q: With O=C(Cc1ccccn1)N1CCc2nc(-c3cnccn3)nc(O)c2C1 as the compound, how does the Percent Effect read?
A: 4.64%

Q: For CCC1CN(c2nnc(C)c(C)c2C#N)CCO1 (stereo not given), which Percent Effect is on record?
A: 11.9%

Q: For CC(C)NC(=O)c1n[nH]c(-n2cnnc2)n1, which Percent Effect is on record?
A: -0.0919%

Q: Which Percent Effect does the source give for CC(C)(C)NC(=O)NC(=O)CNC(C)(C)c1ccc2c(c1)OCCO2 here?
A: 41.7%

Q: How did the Percent Effect turn out when CN(C)c1ccc(C(=O)NCC2(c3ccccc3)CCOCC2)cc1 was run?
A: -24.7%

Q: How did the Percent Effect turn out when Cc1ccc(N2CC[C@H]3OCC[C@@]3(C(=O)NC(C)C)C2)nn1 was run?
A: 7.17%

Q: For COCc1noc(C2(c3ccc(F)cc3)CCOCC2)n1, which Percent Effect is on record?
A: -10.8%

Q: For O=C(CCNC(=O)c1ccccc1)Nc1ccncc1, which Percent Effect is on record?
A: -111%

Q: Cc1csc(C2CCCN(C(=O)c3cnc4n[nH]c(C)c4c3)C2)n1 (stereo not given) was tested. Which Percent Effect did it give?
A: 21.9%

Q: For Cn1cc(CN2CCCN(C(=O)c3cc(Cl)cn3C)CC2)cn1, which Percent Effect is on record?
A: 22.7%

Q: For CCc1ccccc1CN1CC[C@@H](NC(=O)c2cccnc2)[C@H](O)C1, which Percent Effect is on record?
A: -1.07%

Q: For Cc1nc(CN2CCCC2c2c(C)nn(C)c2Cl)no1 (stereo not given), which Percent Effect is on record?
A: 18.6%

Q: CC(C)NC(=O)N1CC[C@@H]2CN(Cc3cccc(Cl)c3)S(=O)(=O)[C@@H]2CC1 was tested. Which Percent Effect did it give?
A: -9.22%

Q: Which Percent Effect does the source give for Cc1noc(C)c1CNC(=O)N1CCN(Cc2cscn2)CC1 here?
A: 1.78%

Q: Which Percent Effect does the source give for Cc1ncc(CN2Cc3ccccc3O[C@]3(CC[C@H](CO)CC3)C2)cn1 here?
A: 18.1%

Q: How did the Percent Effect turn out when CC(NC(=O)CCn1cncn1)c1nnc2n1CCCCC2 (stereo not given) was run?
A: -13.7%

Q: How did the Percent Effect turn out when CCn1ncc(CN2CCc3c(nc(-c4cccnc4)[nH]c3=O)C2)c1C was run?
A: -14.2%

Q: CC(Nc1cccc(CN2CCOC2=O)c1)C(=O)Nc1ccccc1F (stereo not given) was tested. Which Percent Effect did it give?
A: -24.4%

Q: How did the Percent Effect turn out when CCCS(=O)(=O)N1CCN(c2cc(-n3cnc(C)c3C)nc(C)n2)CC1 was run?
A: -17.5%

Q: Cc1csc2nc3n(c(=O)c12)CCN(C(=O)c1ccncc1)CC3 was tested. Which Percent Effect did it give?
A: 3.14%

Q: How did the Percent Effect turn out when CC(=O)N1CCCN(C(=O)c2csc(-c3ccc(C)cc3C)n2)CC1 was run?
A: -0.511%

Q: COc1ccc(S(=O)(=O)N2CCC(S(C)(=O)=O)CC2)cc1C was tested. Which Percent Effect did it give?
A: -1.05%

Q: Which Percent Effect does the source give for O=C(C1=CCCC1)N1CCO[C@H]2[C@@H](OCC3CC3)CC[C@@H]21 here?
A: -28.7%

Q: COCCN(C)C[C@@H]1CN(C(=O)c2ccoc2)C[C@@H]1CO was tested. Which Percent Effect did it give?
A: 15.1%

Q: With Cc1ccc(C(CNC(=O)NCc2cc[nH]n2)N2CCOCC2)o1 (stereo not given) as the compound, how does the Percent Effect read?
A: -34.1%

Q: O=C(CCc1cccs1)N1CCC(Nc2cccnn2)CC1 was tested. Which Percent Effect did it give?
A: -26.6%

Q: Which Percent Effect does the source give for CN(C)Cc1nn(C)c2c1CCN(S(=O)(=O)c1cccs1)C2 here?
A: -17.1%

Q: With CC(C)Oc1cccc(C(=O)C2CCCN(C(=O)c3ccccn3)C2)c1 (stereo not given) as the compound, how does the Percent Effect read?
A: 6.16%

Q: CC(NC(=O)NCc1ccoc1)c1ccc2c(c1)CCC(=O)N2 (stereo not given) was tested. Which Percent Effect did it give?
A: -43.2%

Q: For CNS(=O)(=O)c1cccc(CNC(=O)c2c(C)oc(C)c2C)c1, which Percent Effect is on record?
A: -67.3%

Q: For CCOc1ccc(Cl)cc1C1CCCN1 (stereo not given), which Percent Effect is on record?
A: 5.67%

Q: Cn1cc(CN(Cc2ccccc2)CC(O)c2cccs2)cn1 (stereo not given) was tested. Which Percent Effect did it give?
A: 9.88%

Q: O=C(NCCCNc1ccccc1)c1scnc1Cl was tested. Which Percent Effect did it give?
A: -10.4%

Q: For COc1ccccc1CC(=O)N1CCC(NCc2c[nH]nc2C)CC1, which Percent Effect is on record?
A: 17.4%

Q: Cc1ccc(NC(=O)N2C[C@H]3CC[C@@H]2CN(Cc2cscn2)C3)cc1 was tested. Which Percent Effect did it give?
A: 8.71%

Q: With O=C(NCc1ccccn1)[C@@H]1CCO[C@@H]2CCN(Cc3ccoc3)C[C@H]21 as the compound, how does the Percent Effect read?
A: 4.93%

Q: With COCc1cc(O)nc(C2CCCN(Cc3cc(OC)ccc3F)C2)n1 (stereo not given) as the compound, how does the Percent Effect read?
A: 17.7%

Q: How did the Percent Effect turn out when Cn1cccc1C(=O)N1CCc2ncnc(N3CCCC3)c2CC1 was run?
A: -8.7%

Q: How did the Percent Effect turn out when CCn1cnnc1CNC(=O)N1CCN(Cc2ccccc2)CC1 was run?
A: 8.37%
